# In PubChem BioAssay AID504834 (National Center for Advancing Translational Sciences (NCATS), 2011):
# Values joined by “and” are separate entries in the source; they are usually repeats but may differ in a detail not shown here. Identical values can stand only once. The whole screen tested about 320,000 compounds, of which about 22,000 (6.9%) were called active. Roughly 27% stayed inconclusive and do not appear here. Calls come from the whole dose curve; as a rule, active = well fitted inhibition curve with a large enough effect; inconclusive = small, poorly fitted or top-dose-only effect, or another doubt; inactive = no such curve, though single readings can be large or run the other way. The full list was thinned out, with actives kept by preference. More than one record can exist for a structure, and the calls need not agree.
# Assay: Primary qHTS for delayed death inhibitors of the malarial parasite plastid, 96 hour incubation
# Conditions: P. falciparum luciferase reporter growth; series mostly up to 28.7 µM; activity change, negative = inhibition: at the top concentration
# Summary of the method: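 Cell-based qHTS: luciferase-tagged P. falciparum in erythrocytes (2% hematocrit, 0.05% parasitemia final) incubated with compounds for 96 hours, 37 C, 5% CO2; luciferase detection reagent then added and luminescence measured.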
# % is set by controls: 0 for no effect and ±100 for the full control effect; potency is the fitted concentration of half-maximal effect.
SMILES,"activity change, negative = inhibition",Potency
O=C(NC1CCCCCCC1)c1cccs1,23.4% (inactive),–
Cc1ccccc1C1CC(c2cccs2)=NN1S(C)(=O)=O (centres undefined),-23.6% (inactive),–
O=C(CN1C(=O)NC2(CCCCC2)C1=O)N1CCN(C(=O)c2cccs2)CC1,-11% (inactive),–
CCc1ccc(N2CC(C(=O)Nc3ccc(S(=O)(=O)Nc4nccs4)cc3)CC2=O)cc1 (centres undefined),19.7% (inactive),–
OC(CNCc1ccc(Cl)c(Cl)c1)c1ccccc1 (centres undefined),1.84% (inactive),–
Cc1ccn2c(c1)nc(=O)c1cc(S(=O)(=O)N3CCC(C)CC3)ccc12,-23.3% (inactive),–
CCCCCN(C(=O)CCC(=O)OCCOc1ccc(OC)cc1)c1c(N)n(CCCC)c(=O)[nH]c1=O,-19.4% (inactive),–
CCCCN(CC)C(=O)c1ccc2c(c1)OCO2,0% (inactive),–
COc1ccc(CCn2c(=N)c(C(=O)NCc3ccco3)cc3c(=O)n4cccc(C)c4nc32)cc1,–,0.586 µM (active)
CCOc1ccc(NC(=S)NC(=O)/C=C/c2ccc(OC)cc2)c([N+](=O)[O-])c1,12.4% (inactive),–
Cc1ccc(S(=O)(=O)N2CCC(C(=O)NCC3CCCO3)CC2)cc1 (centres undefined),-25.5% (inactive),–
Cc1ccc(OCCNC(=O)CNC(=O)c2ccc(C)c(C)c2)cc1,15.4% (inactive),–
COc1cc(NS(=O)(=O)c2ccc(NC(=S)NC(=O)c3ccccc3)cc2)nc(OC)n1,-7.09% (inactive),–
CCOc1cccc2cc(C(=O)OCC(=O)Nc3c(C)cccc3CC)c(=O)oc12,5.09% (inactive),–
Cc1ccc(NC(=O)C/C(N)=N/O)cc1Cl,-9.25% (inactive),–
CCN(CC)S(=O)(=O)c1ccc(N2CCOCC2)c(NC(=O)C2CSC3(C)CCC(=O)N23)c1 (centres undefined),–,10.4 µM (active)
O=C(CNS(=O)(=O)c1ccc2ccccc2c1)Nc1ccc(F)c(F)c1F,12.1% (inactive),–
CCn1c(=O)c(=O)n(CC)c2cc(N3CCCCC3)c(NC(=O)c3ccc(Cl)cc3)cc21,16.3% (inactive),–
CC(=O)NC(CC(=O)Nc1cccc(S(=O)(=O)N2CCCC2)c1)c1ccccc1 (centres undefined),-13.5% (inactive),–
CCOc1ccc(C(CCc2ccccc2)NC(=O)c2ccc(OC)c(OC)c2)cc1OCC (centres undefined),–,0.233 µM (active)
N#Cc1c(-c2ccccc2)cc(-c2ccccc2)nc1SCC(=O)O,35.1% (inactive),–
CC1(C)C(C=C(Cl)Cl)C1C(=O)NC(O)C(=O)c1ccccc1 (centres undefined),21.7% (inactive),–
COc1ccccc1C(=O)N(Cc1ccc(C)o1)C1CCS(=O)(=O)C1 (centres undefined),86.4% (inactive),–
COc1cccc(N2C(=O)CC(N3CCN(S(=O)(=O)c4ccccc4)CC3)C2=O)c1 (centres undefined),-19.2% (inactive),–
CN(Cc1c(F)cccc1Cl)C(=O)CNC(=O)c1ccc2c(c1)OCO2,20.4% (inactive),–
COCCNc1nc(N)c([N+](=O)[O-])c(NCCO)n1,31.3% (inactive),–

SMILES,"activity change, negative = inhibition",Potency
O=C(CC(=O)N/N=C\c1ccc(F)cc1)NCCc1ccccc1,2.04% (inactive),–
COc1ccc(C2N=C(N)N=C(N)N2c2ccccc2)cc1OC (centres undefined),–,2.62 µM (active)
Cc1ccc(CNC(=O)c2ccc(CS(=O)Cc3cccc(Cl)c3)o2)cc1 (centres undefined),1.49% (inactive),–
N#CC1=C(N)N(c2ccccc2)C2=C(C(=O)CCC2)C1c1ccccc1 (centres undefined),–,2.08 µM (active)
Cc1ccc(C(NC(=O)N2CCCC2)C(Cl)(Cl)Cl)cc1F (centres undefined),–,8.28 µM (active)
COC(=O)[C@@H](Cc1ccccc1)NC(=O)NCCc1ccccc1,25.5% (inactive),–
COc1ccccc1N1CCN(CC(=O)NC(=O)NCc2ccco2)CC1,27.5% (inactive),–
O=C(CN1CCCCC1)NC(=O)Nc1ccccc1F,34.5% (inactive),–
CC(C)N(Cc1nnc(-c2ccc(Cl)cc2)o1)C(=O)C1=COCCO1,-0.891% (inactive),–
CSc1ncccc1C(=O)NCc1ccccc1Cl,18% (inactive),–
Cc1ccc(C(=O)N2CCC(n3nccc3NC(=O)Nc3cccc(F)c3)CC2)cn1,0% (inactive),–
CCc1ccccc1NC(=O)CCOc1ccccc1,-7.11% (inactive),–
CC(=O)N(CC(O)CO)c1c(I)c(C(=O)NCC(O)CO)c(I)c(C(=O)NCC(O)CO)c1I (centres undefined),–,inactive and 13.5 µM (active)
CCOC(=O)C1=C(N)N2C(=O)C(C)SC2=C(C(=O)OCC)C1c1cc(OC)c(OC)c(OC)c1 (centres undefined),-1.9% (inactive),–
CCOC(=O)C1CCc2nc3ccccc3c(=O)n21 (centres undefined),18.4% (inactive),–
CN(Cc1nc2ccccc2s1)C(=O)c1ccc(F)cc1,18.1% (inactive),–
COc1cccc(NC(=O)CN(C)C(=O)CSC(=S)N2CCCC2)c1,-0.38% (inactive),–
O=C(NC1(C(F)(F)F)NC(=O)N(C2CCCCC2)C1=O)c1ccco1 (centres undefined),12.9% (inactive),–
Cc1csc(/N=C/N(C)C)c1C#N,26.6% (inactive),–
Cn1c(=O)c2c(SCC(=O)N3CCOCC3)nc(C3CC3)nc2n(C)c1=O,27.7% (inactive),–
Cn1cc(Cl)c(C(=O)NNC(=S)Nc2cccc(Cl)c2)n1,25.8% (inactive),–
CCc1ccc(NC(=O)COC(=O)c2cccs2)cc1,-27.9% (inactive),–
CCOC(=O)N1CCC(NC(=O)Cc2cn(C)c3ccccc23)CC1,34.3% (inactive),–
COc1ccc(-c2cc(C(=O)NCCCN3CCCC3=O)c3ccccc3n2)cc1OC,-15.3% (inactive),–
Cc1nnc2n1N=C(c1ccccc1)CS2,22% (inactive),–
Cn1c(=O)[nH]c(=O)c2c1[nH]c(=S)n2Cc1ccccc1,10.9% (inactive),–

SMILES,"activity change, negative = inhibition",Potency
CN(NC(=O)c1ccccc1F)c1nc(C(F)(F)F)nc2ccccc12,–,11.7 µM (active)
CCOc1ccccc1NC(=O)CCc1nnc2ccc(NCc3ccco3)nn12,–,8.28 µM (active)
COCCn1c(SCC(=O)Nc2ccccc2F)nc2c(c1=O)SCC2,–,14.7 µM (active)
COc1ccc(-n2c(SCC(=O)OC(C)C)nnc2-c2ccccn2)cc1,–,2.08 µM (active)
COc1ccc(CN2CCN(C(=O)c3cc(C4CC4)nn3-c3ccccc3)CC2)cc1F,–,11.7 µM (active)
CCn1cc(CN2CCC(C(=O)Nc3cccc(-c4cccc(Cl)c4)c3)CC2)c(C)n1,11.7% (inactive),–
CC1CN(CC(=O)NC(C)c2ccccc2)CC(C)O1 (centres undefined),163% (inactive),–
COc1ccc(CNc2nc3c(c(=O)[nH]c(=O)n3C)n2Cc2ccccc2)cc1,12.3% (inactive),–
COc1ccccc1NC(=O)C(C)OC(=O)CC1CCCC1 (centres undefined),30.8% (inactive),–
Cc1cc(C(=O)N/N=C\C(Br)=C\c2ccccc2)c(C)o1,11.7% (inactive),–
COc1ccc(CNC(=O)CN(Cc2ccccc2Cl)C(=O)c2csnn2)cc1,31.1% (inactive),–
COc1cccc(C(=O)NCCSc2ccc(Br)cc2)c1,-24.1% (inactive),–
Cc1ccc(NS(=O)(=O)c2c(C)[nH]c(C)c2C(=O)N2CCCCC2)c(C)c1,-29.1% (inactive),–
CCCCN(C1CCS(=O)(=O)C1)S(=O)(=O)c1ccc(C(C)C)cc1 (centres undefined),2.84% (inactive),–
Cc1ccc(-c2csc(N3CCN(c4cc5c(cc4Cl)nc(-c4ccncc4)n5CCOCCO)CC3)n2)cc1,–,5.86 µM (active)
Cc1[nH][nH]c(=O)c1C(c1ccc2c(c1)OCO2)c1c(C)[nH][nH]c1=O,19% (inactive),–
Clc1nc(NC2CCCC2)nc(N2CCOCC2)n1,–,11.7 µM (active)
COc1cc2nc(Cl)nc(NCCO)c2cc1OC,1.36% (inactive),–
CSc1ccccc1NC(=O)COC(=O)CCCOc1ccc(C)cc1,21.6% (inactive),–
Cc1cccc(N2CC(C)Cn3c2nc2c3c(=O)n(CC(=O)OCc3ccccc3)c(=O)n2C)c1 (centres undefined),–,11.7 µM (active)
CC1CC(=O)Nc2ccccc2N1C(=O)COc1ccc2cc(Br)ccc2c1 (centres undefined),-10.8% (inactive),–
CCCC(C)c1nnc(NC(=O)C2CC(=O)N(c3ccc(OCC)cc3)C2)s1 (centres undefined),30.3% (inactive),–
CC(/C=C/c1ccco1)=N/NC(=O)C1COc2ccccc2O1 (centres undefined),-5.91% (inactive),–
Cc1onc(NC(=O)c2ccc([N+](=O)[O-])o2)c1Br,–,5.86 µM (active)
COC(=O)c1ccc(NC(=O)CSc2nnc(C3CC3)n2C)cc1,14.4% (inactive),–
CCNC(=O)N1CCCC(C(=O)c2ccc(-c3ccccc3)cc2)C1 (centres undefined),–,10.4 µM (active)

SMILES,"activity change, negative = inhibition",Potency
FC(F)(F)c1ccnc(Oc2ccc(C3=NCCS3)cc2)c1,335% (inactive),–
COc1ccccc1C(=O)NCc1nnc(SC(C)C(=O)Nc2nccs2)n1C (centres undefined),-13.3% (inactive),–
O=C(C(=O)N1CCc2ccccc2C1)N1CCc2ccccc2C1,89.7% (inactive),–
CCCCC1(C(=O)OCC)NC(c2ccc(O)cc2)C2C(=O)N(c3ccccc3)C(=O)C21 (centres undefined),34.6% (inactive),–
CCCN1C2CCCC1CC(NC(=O)NC13CC4CC(CC(C4)C1)C3)C2 (centres undefined),-27.6% (inactive),–
Cc1cccc(-n2nc3c(c2NC(=O)c2cc4ccccc4o2)CS(=O)(=O)C3)c1,-14.9% (inactive),–
O=C(O)c1ccccc1N=N/C(=N/Nc1cc(S(=O)(=O)O)ccc1O)c1ccccc1,15.8% (inactive),–
CNc1nc2c(C)cccn2c(=O)c1C=Nc1ccc(OC)cc1,29.5% (inactive),–
COc1ccc(C(=O)N[C@H](C(=O)NCc2ccccc2)C(C)C)cc1,13.7% (inactive),–
CCOC(=O)c1cc(=O)c2ccc(OCc3ccccc3)cc2o1,27.5% (inactive),–
COc1ccc(CCNc2nc(C)cc(C)n2)cc1OC,0% (inactive),–
Fc1ccc(/C=N/Nc2nc(-c3cccnc3)nc3ccccc23)cc1,0% (inactive),–
COc1cccc(Cn2cnc3c([N+](=O)[O-])c(C)c(C)cc32)c1,-13.7% (inactive),–
COc1cccc(OC)c1C(=O)N1CCN(Cc2cccnc2)CC1,0% (inactive),–
COc1ccc(C2CC(c3cccs3)=NN2C(=O)CCC(=O)O)cc1OC (centres undefined),–,2.62 µM (active)
Cc1ccc(-c2c[n+](CC(=O)Nc3ccccc3)c3n2CCC3)cc1,–,3.7 µM (active)
O=C(O)CCCC(=O)Nc1ccc(Oc2cccc(C(F)(F)F)c2)nc1,-3.37% (inactive),–
CN(C)S(=O)(=O)N1CCC(Oc2cccc(C(=O)NCCCC3CCCC3)c2)CC1,22% (inactive),–
CSc1ncccc1C(=O)Nc1ccc(C)cn1,43.7% (inactive),–
CC1C(=O)Nc2ccccc2N1C(=O)c1ccc(F)cc1F (centres undefined),4.46% (inactive),–
O=C1CC(c2cccc(F)c2)C2=C(CCCC2=O)N1 (centres undefined),–,9.28 µM (active)
CCOC(=O)C1(CCOc2ccccc2)CCN(Cc2cc(OC)cc(OC)c2)CC1,0.22% (inactive),–
COC(=O)C1CCCCN1C(=O)c1ccc(OC2CCN(C(C)=O)CC2)c(OC)c1 (centres undefined),–,11.7 µM (active)
O=S(=O)(Nc1ccccc1)c1ccc(NS(=O)(=O)c2cccs2)cc1,409% (inactive),–
NC1=NC(=O)S/C1=C\c1ccc(O)cc1,-5.18% (inactive),–
O=[N+]([O-])c1ccc2oc(-c3cccc(O)c3)nc2c1,-7.91% (inactive),–
